Measured values: the supplement of paper PMC12645437, “Orthogonal IMiD-Degron Pairs Induce Selective Protein Degradation in Cells” (ACS Chemical Biology, 2025)
Whole data set: some 8,300 sequences, median “log2 fold change of degron read counts, EGFP-low vs EGFP+ sorted cells (limma voom), compound-induced degradation” near -1.1, cut for the highest 2% near 3.2. The full list was thinned out, with the highest values kept by preference.

T1: CRBN, Q96SW2
T1 chain: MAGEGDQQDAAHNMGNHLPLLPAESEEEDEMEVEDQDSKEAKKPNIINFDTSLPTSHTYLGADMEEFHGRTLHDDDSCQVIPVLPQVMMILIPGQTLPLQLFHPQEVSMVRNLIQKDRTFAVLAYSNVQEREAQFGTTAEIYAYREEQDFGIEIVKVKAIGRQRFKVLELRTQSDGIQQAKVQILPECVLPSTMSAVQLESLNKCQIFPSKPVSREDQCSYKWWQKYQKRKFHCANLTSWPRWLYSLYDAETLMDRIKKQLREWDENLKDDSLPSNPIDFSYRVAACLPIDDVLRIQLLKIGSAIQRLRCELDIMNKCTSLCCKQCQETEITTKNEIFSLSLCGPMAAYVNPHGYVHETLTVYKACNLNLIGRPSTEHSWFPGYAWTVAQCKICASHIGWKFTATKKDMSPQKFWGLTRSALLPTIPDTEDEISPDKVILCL


Target: T1, CRBN, Q96SW2
Experiment: log2 fold change of degron read counts, EGFP-low vs EGFP+ sorted cells (limma voom), compound-induced degradation; higher = more compound-induced degradation of the degron-EGFP fusion; degrons are variants of IKZF1/3 zinc finger 2; compound dose not given here
Settings: Jurkat, 18 h
[1] = compound: compound 19 (5-tert-butyl-thalidomide)
[2] = compound: compound 22 (5-morpholino-thalidomide)
[3] = compound: compound 33 (diphenyl IMiD analogue)
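Note: pooled lentiviral library of zinc finger degron-EGFP fusions in mCherry-positive Jurkat cells, FACS-sorted after compound exposure, with degron abundance counted by next-generation sequencing.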

Row | Sequence | log2 fold change of degron read counts [1] | log2 fold change of degron read counts [2] | log2 fold change of degron read counts [3] | log2 fold change of degron read counts (compound: thalidomide)
1 | FHCPICGRFFTQKGNLLRHIKL [46F_47H_49P_50I_52G_53R_54F_55F_67L_, Q9UKT9] | -0.744 | -1.72 | -0.739 | -1.66
2 | FCCEQCGAPFTQKGNLLRHIKL [46F_47C_49E_50Q_52G_53A_54P_55F_67L_, Q9UKT9] | -0.706 | -2.38 | -1.75 | -1.28
3 | FSCEICGADFTQKGNLLRHIKL [46F_47S_49E_50I_52G_53A_54D_55F_67L_, Q9UKT9] | 0.281 | -0.67 | -0.225 | -0.832
4 | FKCEICGAPFTQKGNLLRHIKL [46F_47K_49E_50I_52G_53A_54P_55F_67L_, Q9UKT9] | 2.99 | 1.73 | -0.501 | 2.51
5 | FCCEICGAPFTQKGNLLRHIKL [46F_47C_49E_50I_52G_53A_54P_55F_67L_, Q9UKT9] | 3.63 | 2.99 | 1.57 | 2.05
6 | FCCEICGADFTQKGNLLRHIKL [46F_47C_49E_50I_52G_53A_54D_55F_67L_, Q9UKT9] | 0.103 | -0.401 | 0.273 | -0.00478
7 | FSCEICGAPFTQKGNLLRHIKL [46F_47S_49E_50I_52G_53A_54P_55F_67L_, Q9UKT9] | 3.54 | 2.69 | 1.29 | 1.99
8 | FHCNQCGRVFTQKGNLLRHIKL [46F_47H_49N_50Q_52G_53R_54V_55F_67L_, Q9UKT9] | -1.76 | -2.76 | -1.72 | -1.87
9 | FTCPQCGAAFTQKGNLLRHIKL [46F_47T_49P_50Q_52G_53A_54A_55F_67L_, Q9UKT9] | -0.476 | 0.413 | 1.73 | 0.798
10 | FRCEVCGAMFTQKGNLLRHIKL [46F_47R_49E_50V_52G_53A_54M_55F_67L_, Q9UKT9] | -0.953 | -0.985 | 0.652 | 0.605
11 | FFCDICGAKFTQKGNLLRHIKL [46F_47F_49D_50I_52G_53A_54K_55F_67L_, Q9UKT9] | 3.35 | 3.15 | 0.231 | -0.76
12 | FWCDICGAKFTQKGNLLRHIKL [46F_47W_49D_50I_52G_53A_54K_55F_67L_, Q9UKT9] | 3.22 | 3.7 | 0.265 | -0.173
13 | FKCDICGAKFTQKGNLLRHIKL [46F_47K_49D_50I_52G_53A_54K_55F_67L_, Q9UKT9] | -2.45 | -3.31 | -3.09 | -2.29
14 | FTCDICGAKFTQKGNLLRHIKL [46F_47T_49D_50I_52G_53A_54K_55F_67L_, Q9UKT9] | -0.131 | 0.993 | -1.38 | 0.963
15 | FNCDICGAKFTQKGNLLRHIKL [46F_47N_49D_50I_52G_53A_54K_55F_67L_, Q9UKT9] | 0.554 | -1.18 | -2.65 | -2.02
16 | FYCDICGAKFTQKGNLLRHIKL [46F_47Y_49D_50I_52G_53A_54K_55F_67L_, Q9UKT9] | 3.2 | 3.32 | 0.608 | -0.632
17 | FLCDICGAKFTQKGNLLRHIKL [46F_47L_49D_50I_52G_53A_54K_55F_67L_, Q9UKT9] | -0.855 | -1.86 | -1.23 | 0.0222
18 | FMCDICGAKFTQKGNLLRHIKL [46F_47M_49D_50I_52G_53A_54K_55F_67L_, Q9UKT9] | -0.74 | -1.21 | -0.567 | -0.432
19 | FICDICGAKFTQKGNLLRHIKL [46F_47I_49D_50I_52G_53A_54K_55F_67L_, Q9UKT9] | -1.2 | 1.29 | -0.575 | 0.898
20 | FQCDICGAKFTQKGNLLRHIKL [46F_47Q_49D_50I_52G_53A_54K_55F_67L_, Q9UKT9] | -0.69 | 2.25 | -0.885 | 3.28

Row | Sequence | log2 fold change of degron read counts [1] | log2 fold change of degron read counts [2] | log2 fold change of degron read counts [3] | log2 fold change of degron read counts (compound: thalidomide)
21 | FECDICGAKFTQKGNLLRHIKL [46F_47E_49D_50I_52G_53A_54K_55F_67L_, Q9UKT9] | -0.727 | -2.12 | -2.83 | 0.61
22 | FCCDICGAKFTQKGNLLRHIKL [46F_47C_49D_50I_52G_53A_54K_55F_67L_, Q9UKT9] | 1.97 | 1.65 | -1.18 | 0.858
23 | FNCDVCGAHFTQKGNLLRHIKL [46F_47N_49D_50V_52G_53A_54H_55F_67L_, Q9UKT9] | -0.166 | -1.87 | -1.95 | -2.36
24 | FLCPQCGAPFTQKGNLLRHIKL [46F_47L_49P_50Q_52G_53A_54P_55F_67L_, Q9UKT9] | -1.51 | -0.398 | 0.89 | 0.718
25 | LRCNQCGFVCTQKGNLLRHIKL [46L_47R_49N_50Q_52G_53F_54V_55C_67L_, Q9UKT9] | -1.27 | -2.74 | -1.29 | -1.39
26 | FGCEICGAFFTQKGNLLRHIKL [46F_47G_49E_50I_52G_53A_54F_55F_67L_, Q9UKT9] | 2.48 | 1.05 | 2.58 | 0.0705
27 | FECPVCGADFTQKGNLLRHIKL [46F_47E_49P_50V_52G_53A_54D_55F_67L_, Q9UKT9] | -1.59 | -1.56 | 2.05 | 2.24
28 | FDCEVCGAQFTQKGNLLRHIKL [46F_47D_49E_50V_52G_53A_54Q_55F_67L_, Q9UKT9] | 1.45 | 0.572 | -0.0193 | 1.19
29 | FNCEVCGAQFTQKGNLLRHIKL [46F_47N_49E_50V_52G_53A_54Q_55F_67L_, Q9UKT9] | 2.48 | 1.07 | 0.414 | 0.334
30 | FWCEVCGAQFTQKGNLLRHIKL [46F_47W_49E_50V_52G_53A_54Q_55F_67L_, Q9UKT9] | 3.44 | 3.79 | 2.82 | 2.03
31 | FYCEVCGAQFTQKGNLLRHIKL [46F_47Y_49E_50V_52G_53A_54Q_55F_67L_, Q9UKT9] | 3.53 | 3.57 | 2.99 | 1.94
32 | FVCEVCGAQFTQKGNLLRHIKL [46F_47V_49E_50V_52G_53A_54Q_55F_67L_, Q9UKT9] | 0.146 | 2.74 | 2.92 | 2.99
33 | FECEVCGAQFTQKGNLLRHIKL [46F_47E_49E_50V_52G_53A_54Q_55F_67L_, Q9UKT9] | -0.548 | -1.16 | 1.28 | 2.29
34 | FACEVCGAQFTQKGNLLRHIKL [46F_47A_49E_50V_52G_53A_54Q_55F_67L_, Q9UKT9] | 3.49 | 2.06 | 0.981 | 0.73
35 | FSCEVCGAQFTQKGNLLRHIKL [46F_47S_49E_50V_52G_53A_54Q_55F_67L_, Q9UKT9] | 2.77 | 2.35 | 1.32 | 1.33
36 | FRCEVCGAQFTQKGNLLRHIKL [46F_47R_49E_50V_52G_53A_54Q_55F_67L_, Q9UKT9] | 0.18 | 0.339 | 1.48 | 1.56
37 | FQCEVCGAQFTQKGNLLRHIKL [46F_47Q_49E_50V_52G_53A_54Q_55F_67L_, Q9UKT9] | 0.659 | 2.56 | 2.21 | 3.77
38 | FHCEVCGAQFTQKGNLLRHIKL [46F_47H_49E_50V_52G_53A_54Q_55F_67L_, Q9UKT9] | 1.71 | 2.6 | 1.97 | 0.794
39 | FICEVCGAQFTQKGNLLRHIKL [46F_47I_49E_50V_52G_53A_54Q_55F_67L_, Q9UKT9] | -0.278 | 2.8 | 2.99 | 2.69
